In PubChem BioAssay (Tox21):
Where “and” joins values, the source holds several entries; their conditions need not be identical. Equal values may be shown once. Records with an inconclusive call do not appear. A structure can be active in one record and inactive in another. Calls of active or inactive are those of the source. Unless noted, calls follow the shape of the dose curve; as a rule, active = well fitted curve in the direction sought with a large enough effect in the repeat runs; inconclusive = weak or mixed curves; inactive = no such curve, though single readings can be large; an effect the other way counts as inactive or inconclusive.

Assays:
[1] = qHTS assay for small molecules that induce genotoxicity in human embryonic kidney cells expressing luciferase-tagged ATAD5 (AID 651632); also: nearly all actives have a fitted effect of over 15% in size
Procedure, shortened: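 Luminescence read-out: after 16 hr compound exposure at 37C, ATAD5-luciferase HEK293T cells received Amplite, 30 min RT, then CCD imaging. A rise in signal marks genotoxic stress.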

[2] = qHTS assay for small molecules that induce genotoxicity in human embryonic kidney cells expressing luciferase-tagged ATAD5 - cell viability (AID 651634; calls by dose curve; also: nearly all actives have a fitted effect of over 25% in size)
Procedure, shortened: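 HEK293T ATAD5-luc cells, 2,000/well; compound 15.5 hr, 37C/5% CO2; CellTiter-Fluor 30 min, 37C; fluorescence read.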

[3] = qHTS assay for small molecule disruptors of the mitochondrial membrane potential (AID 720635); also: potency is read from the fitted curve at half-maximal effect
Procedure, shortened: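 Mitochondrial membrane potential tracked with Mito-MPS dye, red aggregates (ex 540/em 590 nm) against green monomers (ex 490/em 535 nm). Compound treatment 1 hr at 37C, dye 30 min in HepG2.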

[4] = qHTS assay to test for compound auto fluorescence at 590 nm (red) in HepG2 cells (AID 720674)
Procedure, shortened: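 1 hr compound incubation on HepG2 cells, 37 C, 5% CO2; plate read ex 540 nm / em 590 nm; intensities reported as Rose Bengal sodium equivalents.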

[5] = qHTS assay to test for compound auto fluorescence at 535 nm (green) in HepG2 cells (AID 720675)
[6] = qHTS assay to test for compound auto fluorescence at 460 nm (blue) in HEK293 cells (AID 720678)
Procedure, shortened: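 HEK293, 2,000 cells/well, 10% dialyzed FBS; attach 4-5 hr 37C; pin compound or DMSO; o/n 37C/5% CO2; fluorescence 405/460 nm; triamterene-equivalent units.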

[7] = qHTS assay to test for compound auto fluorescence at 590 nm (red) in HEK293 cells (AID 720679)
Procedure, shortened: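 Intensity at 540nm excitation and 590nm emission is reported as Rose Bengal sodium-equivalent autofluorescence. Measurements followed overnight exposure (37C, 5% CO2) of HEK293 cells, 2,000 per well, to 23 nL compound.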

[8] = qHTS assay to test for compound auto fluorescence at 535 nm (green) in HEK293 cells (AID 720680)
[9] = qHTS assay to test for compound auto fluorescence at 460 nm (blue) in HEK293 cell free culture (AID 720681)
Procedure, shortened: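 Blue fluorescence (Ex 405/Em 460 nm, triamterene-equivalent) was read immediately after pin transfer of compound or DMSO into medium (DMEM, 10% FBS) without cells.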

[10] = qHTS assay to test for compound auto fluorescence at 535 nm (green) in HEK293 cell free culture (AID 720682)
Procedure, shortened: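 Each library compound, or DMSO control, is added by pintool to medium alone, comprising DMEM and 10% FBS. Emission at 535 nm following 485 nm excitation is quantified against fluorescein.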

[11] = qHTS assay to test for compound auto fluorescence at 590 nm (red) in HEK293 cell free culture (AID 720683)
Procedure, shortened: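 Red-channel autofluorescence of compounds in culture medium (DMEM, 10% FBS), no cells, measured at 540/590 nm. Rose Bengal sodium is the reference fluorophore for equivalence.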

[12] = qHTS assay to test for compound auto fluorescence at 590 nm (red) in HepG2 cell free culture (AID 720684)
Procedure, shortened: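 No cells present: MEM + 10% FBS only. Compound pinned in, red label read (540/590 nm). Activity = fluorescence equivalent to Rose Bengal sodium.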

[13] = qHTS assay to test for compound auto fluorescence at 460 nm (blue) in HepG2 cell free culture (AID 720685)
Procedure, shortened: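 Cell-free plates of MEM plus 10% FBS received 23 nL compound or DMSO vehicle; blue-channel (405/460 nm) intensity scored against triamterene as reference fluorophore.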

[14] = qHTS assay to test for compound auto fluorescence at 535 nm (green) in HepG2 cell free culture (AID 720686)
[15] = qHTS assay to test for compound auto fluorescence at 460 nm (blue) in HepG2 cells (AID 720687)
Procedure, shortened: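 Blue-channel autofluorescence (Ex/Em 405/460 nm, triamterene-equivalent) was measured after 1 hr compound exposure at 37 C, 5% CO2. Cells were HepG2, plated overnight at 37 C in MEM plus 10% FBS.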

[16] = target: Glucocorticoid receptor (Homo sapiens) (UniProt P04150); experiment: qHTS assay to identify small molecule agonists of the glucocorticoid receptor (GR) signaling pathway (AID 720691; active = well fitted activation curve with a large enough effect in the signal ratio in the repeat runs, not every such curve was filed as active; the % refers to the signal ratio; also: potency is read from the fitted curve at half-maximal effect); details: GR-bla HeLa, beta-lactamase reporter ratio, 18 h; activation: at 62.4 µM (top of the series)
Procedure, shortened: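 HeLa GR-bla reporter line; cells pre-incubated 4 h, compound in DMSO 18 h at 37 C; LiveBLAzer B/G FRET substrate 2 h RT; fluorescence intensity read-out.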

[17] = target: Glucocorticoid receptor (Homo sapiens) (UniProt P04150); experiment: qHTS assay to identify small molecule antagonists of the glucocorticoid receptor (GR) signaling pathway (AID 720692; active = well fitted inhibition curve with a large enough effect in the signal ratio in the repeat runs, not every such curve was filed as active; the % refers to the signal ratio; also: potency is read from the fitted curve at half-maximal effect)
Procedure, shortened: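 Read-out: beta-lactamase FRET substrate fluorescence, 2 h at room temperature, in HeLa cells stably carrying a GRE-driven bla reporter. Compounds were co-incubated with 5 nM dexamethasone agonist (final) for 18 h at 37 C.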

[18] = qHTS assay for small molecule disruptors of the mitochondrial membrane potential - cell viability (AID 720634; calls by dose curve; also: nearly all actives have a fitted effect of over 20% in size; also: potency is read from the fitted curve at half-maximal effect)
Procedure, shortened: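 Luminescence from CellTiter-Glo (ATP content) gave viability in HepG2 cells, read in the same wells as the MMP dye assay after 1 hr compound exposure at 37 C.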

[19] = qHTS assay for small molecule agonists of the p53 signaling pathway - cell viability (AID 651633; calls by dose curve;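 also: p53RE-bla HCT reporter cells with a stable beta-lactamase p53 reporter; nearly all actives have a fitted effect of over 30% in size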)
Procedure, shortened: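 Viability counter-read: CellTiter-Glo luminescence (30 min, room temperature) in the same p53RE-bla plates. These plates had been exposed to compounds for 16 h at 37 C.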
% is scaled to controls: 0 for no effect and ±100 for the full control effect.

Chain of Glucocorticoid receptor (Homo sapiens) (P04150 whole entry, looked up): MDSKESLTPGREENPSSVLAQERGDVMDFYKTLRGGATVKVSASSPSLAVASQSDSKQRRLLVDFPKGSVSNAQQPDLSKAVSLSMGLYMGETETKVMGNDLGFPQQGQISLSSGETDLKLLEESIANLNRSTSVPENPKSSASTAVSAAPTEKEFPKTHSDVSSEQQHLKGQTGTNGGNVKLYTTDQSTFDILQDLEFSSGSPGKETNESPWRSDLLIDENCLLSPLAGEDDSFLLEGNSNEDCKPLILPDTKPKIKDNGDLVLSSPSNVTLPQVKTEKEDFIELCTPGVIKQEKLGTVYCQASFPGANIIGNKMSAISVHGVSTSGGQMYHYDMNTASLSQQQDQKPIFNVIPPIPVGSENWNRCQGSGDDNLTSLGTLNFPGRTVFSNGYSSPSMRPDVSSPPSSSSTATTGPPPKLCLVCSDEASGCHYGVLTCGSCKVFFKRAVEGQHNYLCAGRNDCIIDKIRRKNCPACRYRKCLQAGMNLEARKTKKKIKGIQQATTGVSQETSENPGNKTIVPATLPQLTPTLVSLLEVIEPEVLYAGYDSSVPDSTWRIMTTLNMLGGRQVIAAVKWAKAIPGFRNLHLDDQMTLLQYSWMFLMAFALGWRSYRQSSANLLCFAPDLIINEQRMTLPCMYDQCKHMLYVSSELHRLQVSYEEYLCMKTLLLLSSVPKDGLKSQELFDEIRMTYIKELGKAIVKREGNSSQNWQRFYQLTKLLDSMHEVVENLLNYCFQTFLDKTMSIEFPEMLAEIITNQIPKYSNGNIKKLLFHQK

CO/N=C(/C1=NOCCO1)c1ccccc1Oc1ncnc(Oc2ccccc2Cl)c1F
inactive: Potency [1] | Potency [2] | outcome [4] | Potency [5] | Potency [6] | outcome [7] | outcome [8] | Potency [9] | outcome [10] | outcome [11] | outcome [12] | Potency [13] | Potency [14] | Potency [15] | Potency [16] | Potency [17]
active: Potency [3] 54.4 µM

CCOP(=O)(Sc1ccccc1)Sc1ccccc1
inactive: Potency [1] | Potency [2] | Potency [18] | outcome [4] | Potency [5] | Potency [6] | outcome [7] | outcome [8] | Potency [9] | outcome [10] | outcome [11] | outcome [12] | Potency [13] | Potency [14] | Potency [15] | Potency [16] | Potency [17]

CCNc1nc(NC(C)C(C)C)nc(SC)n1 (configuration not stated)
inactive: Potency [1] | Potency [2] | Potency [18] | Potency [5] | Potency [6] | outcome [7] | Potency [9] | outcome [10] | outcome [11] | outcome [12] | Potency [13] | Potency [14] | Potency [15] | Potency [16] | Potency [17]
active: Potency [3] 7.7 µM

Cc1cnc2c(C(=O)O)c(Cl)ccc2c1
inactive: Potency [1] | Potency [2] | Potency [18] | outcome [4] | Potency [5] | Potency [6] | outcome [7] | outcome [8] | Potency [9] | outcome [10] | outcome [11] | outcome [12] | Potency [13] | Potency [14] | Potency [15] | Potency [16] | Potency [17]

[O-][Cl+3]([O-])([O-])O
inactive: Potency [1] | Potency [2] | Potency [18] | outcome [4] | Potency [5] | Potency [6] | outcome [7] | Potency [9] | outcome [10] | outcome [11] | outcome [12] | Potency [13] | Potency [14] | Potency [15]

Oc1cccc(Cl)c1Cl
inactive: Potency [1] | Potency [2] | Potency [18] | Potency [5] | Potency [6] | outcome [7] | Potency [9] | outcome [10] | outcome [11] | outcome [12] | Potency [13] | Potency [14] | Potency [15] | Potency [16] | Potency [17]
active: Potency [3] 48.8 µM

Brc1ccc(Oc2ccc(Br)cc2Br)c(Br)c1
active: Potency [3] 17.2 µM
inactive: Potency [1] | Potency [2] | Potency [18] | outcome [4] | Potency [6] | outcome [7] | outcome [8] | Potency [9] | outcome [10] | outcome [11] | outcome [12] | Potency [13] | Potency [14] | Potency [15]

CCN(CC)C(=S)S
2.98 µM (active) and inactive: Potency [3]
inactive and 4.9 µM (active): Potency [16]
inactive: Potency [1] | Potency [2] | Potency [18] | outcome [4] | Potency [5] | Potency [6] | outcome [7] | outcome [8] | Potency [9] | outcome [10] | outcome [11] | outcome [12] | Potency [13] | Potency [14] | Potency [15] | Potency [17]

COc1ccc(Cc2nccc3cc(OC)c(OC)cc23)cc1OC
inactive: Potency [1] | Potency [19] | Potency [18] | fluorescence, relative to Rose Bengal [4] 0.593% [at 18.6 µM] | fluorescence, % of fluorescein control [5] 0.0156% [at 18.6 µM] | fluorescence, % of triamterene [6] -0.311% [at 18.6 µM] | fluorescence, % of fluorescein [8] -0.0425% [at 18.6 µM] | fluorescence, % of fluorescent control [9] -0.0156% [at 18.6 µM] | fluorescence, % of fluorescent control [11] -0.0177% [at 18.6 µM] | fluorescence, % of Rose Bengal [12] -0.262% [at 18.6 µM] | fluorescence, % of fluorescent control [13] 0.0281% [at 18.6 µM] | fluorescence, % of fluorescein control [14] -0.0438% [at 18.6 µM] | fluorescence, % of fluorescent control [15] -0.0587% [at 18.6 µM]

CN(C)CCc1c[nH]c2ccccc12
inactive: Potency [1] | Potency [2] | Potency [18] | Potency [3] | outcome [4] | Potency [6] | outcome [7] | outcome [8] | Potency [9] | outcome [10] | outcome [11] | outcome [12] | Potency [13] | Potency [14] | Potency [15] | Potency [16] | Potency [17]

O=C(O)[C@H](O)[C@@H](O)C(=O)O
inactive: Potency [1] | Potency [2] | Potency [18] | Potency [5] | Potency [6] | outcome [7] | outcome [8] | Potency [9] | outcome [10] | outcome [11] | outcome [12] | Potency [13] | Potency [14] | Potency [15]

CNC(=O)O/N=C(\C)C(C)S(C)(=O)=O (configuration not stated)
inactive: Potency [1] | Potency [2] | Potency [18] | outcome [4] | Potency [5] | Potency [6] | outcome [8] | Potency [9] | outcome [10] | outcome [11] | outcome [12] | Potency [13] | Potency [15] | Potency [16] | Potency [17]

FC(F)C(F)(F)OCC(Cn1cncn1)c1ccc(Cl)cc1Cl (configuration not stated)
inactive: Potency [1] | Potency [19] | Potency [5] | Potency [6] | Potency [9] | outcome [10] | outcome [11] | outcome [12] | Potency [13] | Potency [15] | Potency [16]
active: Potency [3] 48.3 µM

C#CCC1=C(C)C(OC(=O)C2C(C=C(C)C)C2(C)C)CC1=O (configuration not stated)
active: Potency [3] 60.7 µM
inactive: Potency [1] | Potency [2] | outcome [4] | Potency [5] | Potency [6] | outcome [7] | outcome [8] | Potency [9] | outcome [10] | outcome [11] | outcome [12] | Potency [13] | Potency [14] | Potency [15]

Cc1ccccc1OP(=O)(Oc1ccccc1C)Oc1ccccc1C
inactive: Potency [1] | Potency [2] | outcome [4] | Potency [5] | Potency [6] | outcome [7] | outcome [8] | Potency [9] | outcome [11] | outcome [12] | Potency [13] | Potency [15] | Potency [16]
active: Potency [18] 9.73 µM | Potency [3] 17.3 µM | Potency [17] 27.6 µM
